Compound activity as filed in PubChem BioAssay.
Compounds with a hit are over-represented: about 4% of the library has one in this group of screens.
LMP1 NFkB inh: EBV LMP1-driven NF-kappaB luciferase reporter inhibitors, primary screen, cell-based, luminescence, single point | inhibition, % at 12.5 µM | AID 504558, 2011 | LMP1-induced NF-kappaB luciferase reporter cells | actives 0.69% (n = 350,000); in the data active = inhibition above about 41%
TROY NFkB inh: inhibitors of TROY-driven NF-kB signaling, primary screen, Q293 LMP1-TROYcd cells, NF-kB luciferase, uHTS; Q293 LMP1-TROYcd NF-kB luciferase reporter, 4 h; inhibition, % at 10 µM; actives 0.98% (n = 360,000); AID 1347056, 2019;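 active = compounds whose plate-normalised and pattern-corrected inhibition of the luciferase reporter signal at the single screening dose is 50% or more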
HIF-2a block: HIF-2a reporter inhibitors, primary screen, luminescence, 786-0 RCC cells; 786-0 RCC cells HIF-2a reporter, luciferase luminescence, overnight; inhibition, % at 18.8 µM; actives 0.72% (n = 360,000); AID 624352, 2012;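 active = inhibition of the luminescence signal of 40% or more relative to plate controls, in a single-dose primary screen at 18.75 µM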
TWEAK Fn14 block: inhibitors of TWEAK-Fn14 signaling, primary screen, luciferase reporter cells, uHTS; TWEAK-stimulated Fn14 reporter cells, luciferase luminescence, 8 h; inhibition, % at 10 µM; actives 2% (n = 360,000); AID 1159606, 2016; in the data active = inhibition above about 50%
MITF TRPM1 inh: inhibitors of MITF-dependent TRPM1 promoter reporter, primary screen, cell-based, SK-MEL-5, single point, luciferase | AID 488899, 2010 | inhibition, % at 12.5 µM | actives 0.83% (n = 330,000) | SK-MEL-5 TRPM1 promoter luciferase, 24 h;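 active = mean inhibition across replicates of 60% or more, whatever share of single replicates reaches that level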
Peg3 promoter: Peg3 promoter-driven luciferase inhibitors, primary screen, cell-based, HeLa, luciferase luminescence; inhibition, % at 20 µM; HeLa PEG-Prom luciferase reporter, overnight; actives 1.7% (n = 360,000); AID 588405, 2011;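 active = inhibition of at least 50% at 20 µM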
Numbers stand for hits; i = inactive; nt = no result shown.

SMILES	LMP1 NFkB inh	TROY NFkB inh	HIF-2a block	TWEAK Fn14 block	MITF TRPM1 inh	Peg3 promoter
COc1ccc(CC(=O)N2CCCc3ccccc32)cc1	i	i	i	50	i	i
N#Cc1c(NC(=O)c2nc3ncccn3n2)sc2c1CCCCC2	i	i	i	70.5	i	i
CC(C)CCNCC(O)CON=C1c2ccccc2-c2ccccc21 (stereo not given)	i	i	i	i	i	107.2
Cc1ccc(-c2nc3cc(NC(=O)C(C)C)ccc3o2)cc1	i	52.9	i	61.4	i	i
CCN(C[C@H]1N[C@@](CC)(C(=O)OC)[C@H]2C(=O)N(Cc3ccccc3)C(=O)[C@@H]12)C(=O)c1ccc(C(C)(C)C)cc1	i	i	i	i	i	62
O=C(NCCc1ccccc1C(F)(F)F)c1cc(COc2ccccc2)on1	i	i	i	i	nt	i
NC(=O)c1nsc(C(=O)N(Cc2ccco2)C(C(=O)NCc2ccc(F)cc2)c2ccc(O)cc2)c1N (stereo not given)	i	i	i	i	i	i
CN(C)CCCNc1nc2cc(-c3cnn(C)c3)sc2c(=O)n1C	nt	i	i	i	nt	i
O=C(NNC(=O)c1cccs1)c1ccc(Cl)nc1	i	i	i	i	i	i
[NH-]c1ncnc2c1N=C[N+]2=CC=CCO	i	i	i	i	i	i
COc1cc(/C=N/NC(=O)c2sc(N)c(C#N)c2C)ccc1O	i	i	i	51.9	i	i
COc1ccc(S(=O)(=O)N2CCOCC2)cc1NC(=O)COC(=O)CCS(=O)(=O)c1ccc(C)cc1	68	i	i	i	i	i
Cc1ccc(CNC(=O)CSc2nc3c(sc4ccccc43)c(=O)n2CCCN2CCCC2)cc1	i	i	i	i	i	108.8
O=C(Nc1ccc(C(O)(C(F)(F)F)C(F)(F)F)cc1)c1ccc(Cl)c([N+](=O)[O-])c1	i	50	i	62	i	58
CC(=O)Nc1cccc(/C(C)=N\NC(=O)c2ccc(Cn3nc([N+](=O)[O-])c(Cl)c3C)o2)c1	i	i	i	i	i	i
CN(C)S(=O)(=O)c1cccc(NC(=O)c2ccc(COc3ccccc3)cc2)c1	i	58	i	90	i	i
COc1ccc(/C=C2\N=C(c3ccccc3Cl)NC2=O)cc1	nt	i	i	i	nt	i
COc1ccc2c(c1)CC/C(=C\c1ccc(OC)c(Cn3cccn3)c1)C2=O	i	i	i	59	i	i
Cc1c(Br)c(C(F)(F)F)nn1CC(=O)N1CCCC1	i	i	i	i	i	i
COc1ccc(CCNC(=O)c2ccc3c(c2)N(Cc2ccccc2)CCS3)cc1OC	i	i	i	i	i	55
CCCc1cc(C(=O)Nc2sc3c(c2C#N)CCC3)no1	i	i	i	99.9	i	i
COc1ccc(NC(=O)c2cc(-c3ccncc3)nc3ccc(Br)cc23)cc1OC	i	i	i	i	i	94
Cc1cc(N2CCCC2=O)cc(C)c1S(=O)(=O)Nc1c(C)nn(C)c1C	49	i	i	i	i	i
CC(C)CN(C(=O)COC(=O)C12CC3CC(CC(C3)C1)C2)c1c(N)n(Cc2ccccc2)c(=O)[nH]c1=O	i	i	i	54.7	87.5	i
O=c1[nH]c(=O)n(-c2ccc(F)cc2)c2c1C(C(F)(F)F)(C(F)(F)F)N=C(c1ccc(F)cc1)N2	i	i	i	65	i	i
SMILES	LMP1 NFkB inh	TROY NFkB inh	HIF-2a block	TWEAK Fn14 block	MITF TRPM1 inh	Peg3 promoter
O=[N+]([O-])c1cc(CN2CCN(c3ccccc3)CC2)c(O)c2ncccc12	80	i	i	i	75	59
CCC(=O)Nc1ccc2oc(-c3cccc(C)c3)nc2c1	i	i	i	74.3	i	i
COc1ccccc1-c1c(C#N)c(N)nc2c1CCc1ccccc1-2	i	54	i	73	i	i
COc1ccc2c(C)nc(Nc3nc(C)c(C)c(=O)[nH]3)nc2c1	i	i	i	53	i	i
COc1ccc(-c2[nH]c3ccccc3c2SCCNC(=O)c2ccccc2)cc1	i	i	i	i	nt	i
CC(C)CC1NC(=O)c2cccnc2-n2c1nc1cc(F)c(F)cc1c2=O (stereo not given)	i	i	i	i	nt	i
ON=C1c2ccccc2-c2ccc(O)cc21	i	i	i	i	i	i
COc1ccc(C(=O)NC(=S)Nc2ccc3c(c2)Cc2ccccc2-3)cc1	i	52.1	i	i	i	i
CC(=O)c1ccc(-n2c(CCC(=O)O)ccc2-c2cccs2)cc1	i	57	i	61	i	i
CC1CCCN(S(=O)(=O)c2ccc3c(c2)OCCO3)C1 (stereo not given)	i	i	i	i	nt	i
CN(C)c1ccc(NC(=O)c2cccc(C(=O)Nc3ccc(N(C)C)cc3)n2)cc1	i	i	i	51	i	i
Cc1nn(C(=O)c2c(-c3ccccc3)noc2C)c(C)c1N=Nc1cc(C(F)(F)F)cc(C(F)(F)F)c1	i	68	i	i	i	i
Cc1cccc(NC(=O)Nc2nnc([C@H]3C[C@H](O)[C@@H](CO)O3)s2)c1	nt	i	i	i	nt	i
Cc1ccc(NC(=S)N2CCN(c3ccccc3F)CC2)c(C)c1	i	i	i	i	i	i
Cc1cc(=O)nc2c3ccccc3n(CC(=O)NCCC3=CCCCC3)n12	i	i	i	i	i	i
Cc1nc2ccccc2c(=O)n1NC(=O)c1cccc(Cl)c1	i	i	i	i	i	i
CCOc1ccc(/C=C2\CCc3ccccc3C2=O)cc1	i	70	i	90	i	i
CCOC(=O)Cc1c(C)nc2c(C#N)c[nH]n2c1=O	i	i	i	i	i	i
OC(CNCCC(c1ccccc1)c1ccccc1)COc1ccccc1 (stereo not given)	i	i	i	i	i	59.6
c1ccc(-c2cc(NCCN3CCCCC3)c3ccccc3n2)cc1	i	i	i	i	i	101
O=C(CNC(=O)c1sc2ccccc2c1Cl)NCc1cccc(C(F)(F)F)c1	i	i	i	i	i	i
C[n+]1c2n(c3ccccc31)N=C(c1ccc(Cl)cc1)CS2	i	i	i	i	60.6	i
Cn1nc(C(=O)NNC(=O)CCc2ccccc2Cl)c2ccccc2c1=O	i	i	i	i	i	i
O=C1/C(=C\c2cc(Br)cc(Br)c2O)SC(=S)N1Cc1ccccc1	i	i	i	i	i	73
